Consider 58 compounds from ChEMBL document CHEMBL3988442, “University of Dundee, Small-Polar-MMV Screening Library” (2021).

Hit rate of the full screen: of about 69,000 compounds, about 1,000 (1.4%) showed an effect of 50% or more. What follows is part of a selection rich in strong results, with near analogues and random picks from the rest.

The test deals with Leishmania donovani. Briefly: Leishmania intramacrophage assay. In kind it is functional, organism-based. Details: scale not given: in the data most compounds retested in dose-response had high values.

In the case of `COc1cccc(Cn2cc(C3=CCN(CCO)CC3)cn2)c1`, the “Percent Effect” value (30.3 µM, […]) came to 22.79%.

With `COc1ccc(-n2nnnc2C2(NCc3ccco3)CCCCC2)cc1`, the “Percent Effect” value (30.3 µM, […]) is -17.59%.

Turning to `Cc1ccc(N2CCC3(CN(CCO)CCC3(F)F)C2)nn1.O=C(O)C(F)(F)F` (stereo not drawn), the “Percent Effect” value (30.3 µM, […]) was found to be 39.18%.

For the compound `OCCN1CCC(F)(F)C2(CCN(c3cccnc3)C2)C1` (stereo not drawn), under “30.3 µM, […]”, the “Percent Effect” value is listed as 51.95%.

As for `FC1(F)CCNCC12CCN(c1cccnc1)C2.O=C(O)C(F)(F)F.O=C(O)C(F)(F)F` (stereo not drawn), the “Percent Effect” value (30.3 µM, […]) is 9.392%.

As for `COCCN1C[C@@H]2CN(Cc3cccc(C)n3)C[C@@H]2C1=O.O=C(O)C(F)(F)F`, the “Percent Effect” value (30 µM, 30.03 µM) worked out at 25.64%.

Consider `CC(C)CN1CCC2(COCc3cnc(-c4ccccc4)nc32)C1.O=C(O)C(F)(F)F` (stereo not drawn), for which the “Percent Effect” value (30.3 µM, […]) is 36%.

Regarding `Cl.Cl.O=c1[nH]c2ncccc2n1C1CCNCC1`, the “Percent Effect” value (30.3 µM, […]) came out at 13.74%.

On to `COc1ccccc1CCN(C)Cc1nc(N)nc(N(C)C)n1`, for which the “Percent Effect” value (30.3 µM, […]) came out at 17.72%.

Take `Cc1ccc(CN2C[C@@H]3[C@@H](C2)OCC(=O)N3Cc2ccncc2)s1.O=C(O)C(F)(F)F.O=C(O)C(F)(F)F`: the “Percent Effect” value (30.3 µM, […]) came out at 15.08%.

Take `O=C(O)C(F)(F)F.O=C(O)C(F)(F)F.O=C1[C@H]2CN(Cc3ccncc3)C[C@H]2CN1c1ccsc1`: where the note is “30.3 µM, […]”, the “Percent Effect” value is listed as 21.46%.

Turning to `Cn1ncc2c(N3CCCN4CCC[C@H]4C3)nc(C(C)(C)C)nc21`, the “Percent Effect” value (30.3 µM, […]) is -35.36%.

For `CCCc1nc(N2CCCC3(CCNC3)C2)c2cnn(C)c2n1` (stereo not drawn), the “Percent Effect” value (30.3 µM, […]) is recorded as -7.107%.

For the compound `Cn1ncc2c(N3CCCC4(CCNC4)C3)nc(C(C)(C)C)nc21` (stereo not drawn), the “Percent Effect” value (30.3 µM, […]) is given as 88.19%.

With `O=C(N1CCCO1)[C@@]12CCO[C@@H]1CCN(Cc1cccnc1)C2.O=C(O)C(F)(F)F.O=C(O)C(F)(F)F`, for the setting “30.3 µM, […]”, the “Percent Effect” value was found to be 13.9%.

`CCO[C@H]1CN(CC2CC2)[C@@H]2CCCO[C@H]12.O=C(O)C(F)(F)F`: the “Percent Effect” value (30.3 µM, […]) was found to be 13.63%.

For the compound `Cc1ncsc1CN1C[C@@H]2CCCO[C@@H]2[C@H](Nc2ccccn2)C1.O=C(O)C(F)(F)F.O=C(O)C(F)(F)F`, for the setting “30.3 µM, […]”, the “Percent Effect” value is on record as -3.269%.

Turning to `COc1cc2nc(NCc3ccc(C)nc3)nc(N)c2cc1OC`, the “Percent Effect” value (30.3 µM, […]) came out at 62.6%.

As for `COc1cc(CNCC(O)c2ccccc2F)cc2c1OCO2` (stereo not drawn), the “Percent Effect” value (30 µM) is 34.29%.

As for `Cc1ccc(C(=O)N2C[C@H]3CNC[C@H]3C2)cn1`, for the setting “30.3 µM, […]”, the “Percent Effect” value is given as -11.07%.

In the case of `Cc1nc(CN2C[C@@H]3CN(C(=O)c4ccncc4)C[C@@H]3C2)cs1`, the “Percent Effect” value (30.3 µM, […]) is -18.13%.

Regarding `Cc1ccc(C(=O)N2C[C@H]3CN(Cc4csc(C)n4)C[C@H]3C2)cn1`, under “30.3 µM, […]”, the “Percent Effect” value came out at 58.41%.

Take `O=C(NC[C@]12COC[C@H]1CN(Cc1cccnc1)C2)c1ccno1.O=C(O)C(F)(F)F.O=C(O)C(F)(F)F`: the “Percent Effect” value (30 µM, 30.03 µM) worked out at 19.24%.

`Cc1ccccc1-n1nc(C)c(CN(C)C(C)Cc2ccccn2)c1C.O=C(O)CC(O)(CC(=O)O)C(=O)O` (stereo not drawn): where the note is “30.3 µM, […]”, the “Percent Effect” value is recorded as 17.55%.

Take `COCc1cn(C[C@H]2C[C@@H]3CCN2C[C@@H]3C(=O)N2CCOCC2)nn1`: the “Percent Effect” value (30.3 µM, […]) is given as -19.8%.

Regarding `CC(C)(O)c1cn(C[C@H]2C[C@@H]3CCN2C[C@@H]3C(=O)N2CCOCC2)nn1`, where the note is “30.3 µM, […]”, the “Percent Effect” value is listed as 75.59%.

As to `CC(C)(C)c1cn(C[C@H]2CC3CCN2C[C@@H]3C(=O)N2CCOCC2)nn1` (stereo partly drawn), for the setting “30.3 µM, […]”, the “Percent Effect” value is listed as -15.57%.

For `CN(CC1Cc2ccccc2CN1C)C(=O)Cc1cccs1` (stereo not drawn), the “Percent Effect” value (30.3 µM, […]) is 58.51%.

Consider `CN(C)[C@@H]1CN(C(=O)Cc2cccs2)[C@@H]2CCCO[C@H]12.O=C(O)C(F)(F)F`, for which, where the note is “30.3 µM, […]”, the “Percent Effect” value is -12.28%.

For `CN(C)CCN1CCN(Cc2cccs2)Cc2cccnc21.O=C(O)C(F)(F)F.O=C(O)C(F)(F)F.O=C(O)C(F)(F)F`, the “Percent Effect” value (30.3 µM, […]) is -2.293%.

In the case of `CC(C)(C)NC(=O)CNc1ccc(C#N)c(C(F)(F)F)c1`, the “Percent Effect” value (30.3 µM, […]) is 3.3%.

Take `COCC1CC2(CCN(c3cc(OC)ncn3)CC2)CN1C(C)C.O=C(O)C(F)(F)F` (stereo not drawn): the “Percent Effect” value (30.3 µM, […]) worked out at 17.84%.

As to `CC(C)N1CC[C@@H]2OC[C@H](C(=O)Nc3cccnc3)C[C@@H]2C1.O=C(O)C(F)(F)F.O=C(O)C(F)(F)F`, where the note is “30.3 µM, […]”, the “Percent Effect” value is on record as -12.98%.

As to `Cl.NC(Cc1nc(-c2ccccc2)no1)c1ccccc1` (stereo not drawn), the “Percent Effect” value (30.3 µM, […]) worked out at -5.876%.

As for `O=C(O)C(F)(F)F.O=C(O)C(F)(F)F.c1cncc(CO[C@H]2CN(Cc3ccco3)[C@@H]3COC[C@H]23)c1`, under “30.3 µM, […]”, the “Percent Effect” value is 63.54%.

For `O=C(O)C(F)(F)F.O=C(O)C(F)(F)F.O=C(O)C(F)(F)F.c1cncc(CN2CCO[C@H]3[C@H](OCCN4CCCC4)CC[C@@H]32)c1`, for the setting “30.3 µM, […]”, the “Percent Effect” value turned out to be -1.777%.

Consider `COc1ncccc1CN1C[C@H]2CCN(C(C)C)C[C@H]2C1.O=C(O)C(F)(F)F.O=C(O)C(F)(F)F`, for which the “Percent Effect” value (30.3 µM, […]) was -4.656%.

Regarding `O=C(O)C(F)(F)F.O=C(O)C(F)(F)F.c1ccc(CN2CCN3C[C@H](Oc4cncnc4)C[C@H]3C2)nc1`, the “Percent Effect” value (30.3 µM, […]) turned out to be 2.199%.

On to `Cc1ncc2c(c1-c1noc(-c3cscn3)n1)CCNC2`, for which the “Percent Effect” value (30.3 µM, […]) was determined as -9.596%.

Turning to `CNC(C)Cc1ccccc1Sc1ccc(O)cc1.Cl` (stereo not drawn), the “Percent Effect” value (30.3 µM, […]) is on record as 66.06%.

In the case of `COCCN1C[C@@H]2OCCN(c3ccnc(N(C)C)n3)[C@@H]2C1`, under “30.3 µM, […]”, the “Percent Effect” value is recorded as 23.22%.

Regarding `Cl.Cl.NC[C@H]1[C@H]2CN(Cc3ccccc3)C[C@@H]12`, the “Percent Effect” value (30 µM, 30.03 µM) was determined as 3.608%.

In the case of `Cc1ccc(NC(=O)N2CCC(CO)(Nc3ccccc3)CC2)cc1`, the “Percent Effect” value (30.3 µM, […]) came out at 64.38%.

Regarding `COCCn1cc(C(=O)NCCS(N)(=O)=O)c2ccccc21`, the “Percent Effect” value (30.3 µM, […]) is reported as 59.49%.

Take `O=C(N1CCOCC1)[C@@]12CCO[C@@H]1CCN(Cc1ccncc1)C2.O=C(O)C(F)(F)F.O=C(O)C(F)(F)F`: for the setting “30.3 µM, […]”, the “Percent Effect” value was found to be 2.48%.

On to `CC(C)NC(=O)[C@H]1C[C@H]2NCCO[C@@H]2C1`, for which the “Percent Effect” value (30.3 µM, […]) is listed as 20.26%.

`Cn1ccnc1CN1C[C@@H]2OCCN(c3ncccn3)[C@@H]2C1`: the “Percent Effect” value (30.3 µM, […]) was found to be 50.19%.

For `Cc1c(C2N3C[C@]4(C)CN2C[C@](C)(C3)C4=O)[nH]c(=O)[nH]c1=O` (stereo partly drawn), under “30.3 µM, […]”, the “Percent Effect” value is recorded as 18.9%.

Take `O=C(Cc1cnccn1)N1C[C@H]2CC[C@@H]1CN(Cc1cscn1)C2`: where the note is “30.3 µM, […]”, the “Percent Effect” value turned out to be 50.19%.

For the compound `CN(C)C[C@H]1C[C@@H]2CN(Cc3ccoc3)C[C@@H]2O1.O=C(O)C(F)(F)F.O=C(O)C(F)(F)F`, where the note is “30.3 µM, […]”, the “Percent Effect” value is 4.803%.

With `O=C(O)C(F)(F)F.O=C(O)C(F)(F)F.c1cncc(CN2CC[C@H]3O[C@@H](COCC4CC4)CC[C@H]32)c1`, where the note is “30 µM, 30.03 µM”, the “Percent Effect” value worked out at 39.71%.

For `Cc1ccc(CN2CCC3(CC2)C(=O)Nc2ccccc23)s1.O=C(O)C(F)(F)F`, the “Percent Effect” value (30.3 µM, […]) is 7.529%.

As for `Cl.O=C1CC2(CCCNC2)C(=O)N1Cc1ccccc1` (stereo not drawn), the “Percent Effect” value (30 µM, 30.03 µM) was found to be 10.36%.

`O=C(C[C@@H]1COC[C@H]2CN(CC3CC3)C[C@@H]12)NCc1cccnc1.O=C(O)C(F)(F)F.O=C(O)C(F)(F)F`: where the note is “30.3 µM, […]”, the “Percent Effect” value is on record as 54.71%.

Turning to `Cl.Cl.c1cc(COC[C@@H]2CCC[C@@]23CNCCO3)ccn1`, the “Percent Effect” value (30 µM, 30.03 µM) stood at 8.265%.

On to `Fc1cccnc1O[C@H]1CN(Cc2ccoc2)[C@@H]2CCCO[C@H]12.O=C(O)C(F)(F)F.O=C(O)C(F)(F)F`, for which the “Percent Effect” value (30.3 µM, […]) worked out at 9.385%.

For `Fc1cccc(CN2C[C@@H]3CN(c4ncccn4)C[C@@H]3C2)c1.O=C(O)C(F)(F)F.O=C(O)C(F)(F)F`, the “Percent Effect” value (30.3 µM, […]) came out at 8.696%.

For the compound `Cc1cccc(NC(=O)N2CCC(CO)(Nc3ccccc3)CC2)c1`, the “Percent Effect” value (30.3 µM, […]) was determined as 33.34%.
